According to PubChem BioAssay:
The source made the active and inactive calls. Unless noted, the rule behind the calls is not given here.

What was measured:
[1] = HepG2 liver cancer cell viability effects, profiling panel, resazurin fluorescence, 24 h, PK04 Diversity Set (AID 1172); settings: higher = more signal
[2] = basal S. cerevisiae growth modulation, no modifier, primary screen, OD600, strain BY4716, 24 h, basal condition (AID 1173); settings: OD600, 24 h, higher = more signal, called active from +8 up or from −8 down
[3] = MM1S myeloma cell viability, profiling panel, resazurin fluorescence, basal, 24 h, PK04 Diversity Set (AID 1174); settings: higher = more signal, called active from +8 up or from −8 down;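 note: MM1S multiple myeloma cell line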
[4] = molecular target: Dihydroorotate dehydrogenase (quinone), mitochondrial (Plasmodium falciparum (isolate 3D7)) (UniProt Q08210); test: PfDHODH enzyme inhibitors, primary screen, biochemical, C-terminal His tag, absorbance 600 nm (AID 1175); settings: DCIP absorbance 600 nm, higher = more signal, called active from +8 up or from −8 down;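 note: recombinant parasite enzyme with a five histidine tag at its C terminus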
Sequence of Dihydroorotate dehydrogenase (quinone), mitochondrial (Plasmodium falciparum (isolate 3D7)) (Q08210 whole entry, looked up): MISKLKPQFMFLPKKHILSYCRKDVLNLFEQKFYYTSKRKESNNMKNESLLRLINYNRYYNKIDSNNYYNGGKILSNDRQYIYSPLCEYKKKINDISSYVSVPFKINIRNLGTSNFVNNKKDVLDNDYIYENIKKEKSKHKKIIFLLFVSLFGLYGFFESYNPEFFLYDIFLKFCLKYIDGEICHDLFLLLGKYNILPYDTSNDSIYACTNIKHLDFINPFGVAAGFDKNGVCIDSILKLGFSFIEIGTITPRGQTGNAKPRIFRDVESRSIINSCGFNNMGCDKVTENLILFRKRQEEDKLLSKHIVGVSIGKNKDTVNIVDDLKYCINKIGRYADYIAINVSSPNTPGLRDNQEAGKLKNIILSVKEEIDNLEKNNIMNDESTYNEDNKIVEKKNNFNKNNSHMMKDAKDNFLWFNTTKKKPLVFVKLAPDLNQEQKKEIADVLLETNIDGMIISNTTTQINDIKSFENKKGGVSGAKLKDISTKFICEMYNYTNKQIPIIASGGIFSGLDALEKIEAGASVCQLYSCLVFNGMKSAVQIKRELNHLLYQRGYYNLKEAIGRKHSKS

[5] = P. aeruginosa biofilm formation inhibitors, primary screen, strain PAO1, LB-PBS medium, absorbance 600 nm (AID 1176); settings: P. aeruginosa PAO1 growth/biofilm, A600, 12 h; higher = more signal
[6] = S. cerevisiae RM11-1a growth modifiers, primary screen, strain RM11-1a, OD600, basal, 24 h (AID 1177); settings: OD600, 24 h, higher = more signal, called active from +8 up or from −8 down;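 note: cultures grown under basal conditions with no added stressor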
[7] = E. coli acrAB mutant growth effects, primary screen, E. coli filamentation inducers, strain DRC39, OD650, 24 h (AID 1178); settings: higher = more signal, called active from +8 up or from −8 down;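 note: growth measured as culture turbidity by optical density at 650 nm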
[8] = E. coli acrAB mutant growth effects, primary screen, E. coli filamentation inducers, strain DRC39, OD650, 48 h (AID 1179);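 note: screen aims at cell division blockers that make cells filament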; settings: E. coli DRC39 delta-acrAB growth, higher = more signal, called active from +8 up or from −8 down
[9] = RPMI8226 myeloma cell viability, profiling panel, resazurin fluorescence, basal, 24 h, PK04 Diversity Set (AID 1180); settings: higher = more signal;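 note: RPMI8826 multiple myeloma cell line at 5000 cells per well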
[10] = molecular target: E3 ubiquitin-protein ligase XIAP (Homo sapiens) (UniProt P98170); test: XIAP binders, primary screen, biophysical, small-molecule microarray, fluorescence 635 nm (AID 1181); settings: small-molecule microarray binding, higher = more signal;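 note: score merges 667 nm emission and signal to noise over triplicate slides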
Sequence of E3 ubiquitin-protein ligase XIAP (Homo sapiens) (P98170 whole entry, looked up): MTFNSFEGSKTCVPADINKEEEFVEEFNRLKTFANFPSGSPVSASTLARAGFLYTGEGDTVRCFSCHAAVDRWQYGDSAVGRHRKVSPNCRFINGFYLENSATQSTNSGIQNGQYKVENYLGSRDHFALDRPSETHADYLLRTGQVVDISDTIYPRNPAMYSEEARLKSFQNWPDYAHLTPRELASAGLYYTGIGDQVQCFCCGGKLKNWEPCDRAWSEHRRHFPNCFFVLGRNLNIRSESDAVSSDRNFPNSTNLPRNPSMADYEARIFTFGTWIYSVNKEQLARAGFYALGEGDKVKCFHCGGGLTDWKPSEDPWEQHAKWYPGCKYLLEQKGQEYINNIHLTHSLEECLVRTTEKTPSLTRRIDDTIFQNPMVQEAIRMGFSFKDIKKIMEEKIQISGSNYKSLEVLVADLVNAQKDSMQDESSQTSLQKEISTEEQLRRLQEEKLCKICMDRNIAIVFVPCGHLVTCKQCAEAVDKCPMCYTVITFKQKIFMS

[11] = test system: XIP peptide (Xip251-270) binding; test: small-molecule binders of XIP peptide, primary screen, biochemical, small-molecule microarray, fluorescence 635/667 nm, 0.1 µg/mL protein (AID 1182); settings: fluorescent protein binding, 635 nm, higher = more signal, called active from +8 up or from −8 down
[12] = test system: XIP peptide (Xip251-270); test: small-molecule binders of XIP peptide, primary screen, biochemical, small-molecule microarray, fluorescence 635/667 nm, 0.5 µg/mL protein (AID 1183); settings: small-molecule microarray binding, fluorescence 635 nm; higher = more signal
[13] = Plasmodium falciparum growth inhibition, primary screen, strain 3D7, DAPI fluorescence, 100 nL (AID 1184);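 note: parasites grown inside human red blood cells in medium with human serum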; settings: P. falciparum 3D7 growth, 3 d, higher = more signal
[14] = molecular target: Homeobox protein Hox-A13 (Mus musculus) (UniProt Q62424); test: inhibitors of HoxA13-DNA binding, primary screen, biochemical, fluorescence polarization, labeled oligonucleotide (AID 1185); settings: 15 min, higher = more signal, called active from +8 up or from −8 down
Sequence of Homeobox protein Hox-A13 (Mus musculus) (Q62424 whole entry, looked up): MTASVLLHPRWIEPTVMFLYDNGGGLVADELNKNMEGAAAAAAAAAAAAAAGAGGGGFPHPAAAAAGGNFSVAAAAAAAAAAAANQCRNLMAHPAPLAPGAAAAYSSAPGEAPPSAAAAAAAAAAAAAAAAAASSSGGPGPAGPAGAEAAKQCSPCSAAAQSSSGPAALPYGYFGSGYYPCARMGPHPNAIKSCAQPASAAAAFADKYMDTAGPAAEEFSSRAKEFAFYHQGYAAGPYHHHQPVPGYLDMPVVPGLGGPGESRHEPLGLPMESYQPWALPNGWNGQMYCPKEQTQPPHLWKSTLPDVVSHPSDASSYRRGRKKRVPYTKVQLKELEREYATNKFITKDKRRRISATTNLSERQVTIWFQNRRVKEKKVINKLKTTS

[15] = inhibitors of hydroxyurea-induced Chk1 phosphorylation, primary screen, imaging, HeLa, phospho-Chk1 antibody, percent positive cells (AID 1186); settings: hydroxyurea-induced phospho-Chk1 immunofluorescence imaging, higher = more signal
[16] = inhibitors of hydroxyurea-induced Chk1 phosphorylation, primary screen, imaging, HeLa, phospho-Chk1 nuclear intensity (AID 1187); settings: hydroxyurea-induced phospho-Chk1 immunofluorescence imaging, higher = more signal

CC1CC/C=C\[C@H]2OC34C=CCN(C(C)(C)C)C(=O)[C@H]3N(CCCCCCO)C(=O)[C@@H]4C2C(=O)O1 (some centres undefined)
z-score [1]: -0.0231 | z-score [2]: -0.51 (inactive) | z-score [3]: -1.72 (inactive) | composite z-score [4]: -1.07 (inactive) | z-score [5]: -0.401 (inactive) | z-score [6]: 0.0296 (inactive) | z-score [7]: 0.504 (inactive) | z-score [8]: 0.749 (inactive) | z-score [9]: -1.14 | composite z-score [10]: 0.191 | composite z-score [11]: 1.87 (inactive) | composite z-score [12]: -0.512 | z-score [13]: 0.621 | z-score [14]: -4.21 (inactive) | z-score [15]: -0.82 (inactive) | z-score [16]: 0.193 (inactive)

COC(=O)[C@@]1(Cc2ccc(F)cc2)[C@H]2c3cc(C(=O)N4CCCC4)n(Cc4cc(C)n(C)n4)c3C[C@H]2CN1C(=O)c1ccccc1
z-score [1]: -0.945 | z-score [2]: 0.603 (inactive) | z-score [3]: -0.642 (inactive) | composite z-score [4]: -0.468 (inactive) | z-score [5]: 0.964 (inactive) | z-score [6]: 0.279 (inactive) | z-score [7]: -0.375 (inactive) | z-score [8]: -0.459 (inactive) | z-score [9]: -1.51 | composite z-score [10]: 0.17 | composite z-score [11]: 1.55 (inactive) | composite z-score [12]: 0.759 | z-score [13]: -1.58 | z-score [14]: -3.99 (inactive) | z-score [15]: 0.611 (inactive) | z-score [16]: 0.53 (inactive)

COc1ccc(C(O)C2C=CC3C(=O)NC(=O)C3N2Nc2ccccn2)c2ccccc12 (centres undefined)
z-score [1]: -1.07 | z-score [2]: -0.33 (inactive) | z-score [3]: -0.782 (inactive) | composite z-score [4]: 0.977 (inactive) | z-score [5]: 1.26 (inactive) | z-score [6]: 0.75 (inactive) | z-score [7]: -0.272 (inactive) | z-score [8]: -0.571 (inactive) | z-score [9]: -1.24 | composite z-score [10]: 0.246 | composite z-score [11]: 0.123 (inactive) | composite z-score [12]: -0.034 | z-score [13]: 0.8 | z-score [14]: -1.97 (inactive) | z-score [15]: 0.141 (inactive) | z-score [16]: -0.22 (inactive)

COc1ccc([Si](C)(C)[C@H]2[C@H](CC(=O)N3Cc4ccccc4C[C@H]3CO)O[C@@]3(C(=O)N(Cc4ccc(N5CCC5=O)cc4)c4ccccc43)[C@@H]2C)cc1
z-score [1]: 0.194 | z-score [2]: -0.535 (inactive) | z-score [3]: -1.56 (inactive) | composite z-score [4]: -3.08 (inactive) | z-score [5]: 0.201 (inactive) | z-score [6]: 1.83 (inactive) | z-score [7]: -0.0476 (inactive) | z-score [8]: -0.421 (inactive) | z-score [9]: -1.26 | composite z-score [10]: 0.216 | composite z-score [11]: 0.0316 (inactive) | composite z-score [12]: 0.817 | z-score [13]: -1.95 | z-score [14]: -3.83 (inactive) | z-score [15]: -0.176 (inactive) | z-score [16]: -0.0862 (inactive)

O=C1NCC(=O)N2[C@@H]1C[C@@H](C(=O)O)[C@H]2c1cccc(OCCO)c1
z-score [1]: 0.0195 | z-score [2]: -0.816 (inactive) | z-score [3]: -0.159 (inactive) | composite z-score [4]: 0.97 (inactive) | z-score [5]: -0.53 (inactive) | z-score [6]: 0.569 (inactive) | z-score [7]: -0.151 (inactive) | z-score [8]: 0.524 (inactive) | z-score [9]: -0.828 | composite z-score [10]: 3.93 | composite z-score [11]: 6.39 (inactive) | composite z-score [12]: 1.02 | z-score [13]: 0.0934 | z-score [14]: -1.39 (inactive) | z-score [15]: -0.467 (inactive) | z-score [16]: -0.367 (inactive)

COCCOC(=O)N1C(=O)[C@@]2(c3cc(C#Cc4ccc(OC)cc4)ccc31)[C@H](c1ccccc1OCCO)N1[C@H](c3ccccc3)[C@H](c3ccccc3)OC(=O)[C@H]1[C@@H]2C(=O)N1CCN(c2ncccn2)CC1
z-score [1]: 0.214 | z-score [2]: 2.12 (inactive) | z-score [3]: -0.539 (inactive) | composite z-score [4]: 0.478 (inactive) | z-score [5]: 1.64 (inactive) | z-score [6]: 3.89 (inactive) | z-score [7]: 0.0722 (inactive) | z-score [8]: 0.857 (inactive) | z-score [9]: 0.0636 | composite z-score [10]: 0.397 | composite z-score [11]: -0.349 (inactive) | composite z-score [12]: 0.59 | z-score [13]: -1.86 | z-score [14]: 0.484 (inactive) | z-score [15]: 0.0768 (inactive) | z-score [16]: 0.273 (inactive)

COC(=O)[C@@]1(Cc2ccccc2)[C@H]2c3cc(C(=O)N4CCCC4)n(Cc4cccc5ccccc45)c3C[C@H]2CN1C(=O)c1ccccc1
z-score [1]: -1.13 | z-score [2]: 1.37 (inactive) | z-score [3]: -1.65 (inactive) | composite z-score [4]: -0.323 (inactive) | z-score [5]: -0.347 (inactive) | z-score [6]: 0.224 (inactive) | z-score [7]: -0.131 (inactive) | z-score [8]: -0.0176 (inactive) | z-score [9]: -1.9 | composite z-score [10]: -0.0082 | composite z-score [11]: 0.112 (inactive) | composite z-score [12]: -0.569 | z-score [13]: -1.35 | z-score [14]: -3.06 (inactive) | z-score [15]: 1.05 (inactive) | z-score [16]: 0.243 (inactive)

[N-]=[N+]=Nc1ccccc1C[C@]1(C(N)=O)N=C(c2ccc(OCCCO)cc2)O[C@H]1c1ccccc1
z-score [1]: 0.329 | z-score [2]: -0.936 (inactive) | z-score [3]: -1.02 (inactive) | composite z-score [4]: 0.667 (inactive) | z-score [5]: 1.16 (inactive) | z-score [6]: 1.33 (inactive) | z-score [7]: 0.0314 (inactive) | z-score [8]: -0.665 (inactive) | z-score [9]: -1.03 | composite z-score [10]: -0.108 | composite z-score [11]: -0.254 (inactive) | composite z-score [12]: 0.537 | z-score [13]: -0.98 | z-score [14]: -7.09 (inactive) | z-score [15]: 0.0195 (inactive) | z-score [16]: -0.54 (inactive)

COc1ccc(CCN2C(=O)[C@@]3(c4ccc([N+](=O)[O-])cc4)CC(=O)N(C4CCCCC4)[C@@H]3c3ccc(CO)cc32)cc1
z-score [1]: -0.356 | z-score [2]: 1.37 (inactive) | z-score [3]: -0.672 (inactive) | composite z-score [4]: -25.9 (active) | z-score [5]: 0.944 (inactive) | z-score [6]: -0.582 (inactive) | z-score [7]: -0.0051 (inactive) | z-score [8]: -0.0209 (inactive) | z-score [9]: -0.749 | composite z-score [10]: -0.167 | composite z-score [11]: 1.23 (inactive) | composite z-score [12]: 0.311 | z-score [13]: 0.706 | z-score [14]: -0.544 (inactive) | z-score [15]: 0.135 (inactive) | z-score [16]: -0.0588 (inactive)
